Screening results deposited in PubChem BioAssay by National Center for Advancing Translational Sciences (NCATS).
Rows were chosen to be rich in hits. Some 12% of all compounds tested hit in one or more screens of this group.
HP1b binding inh: HTS for Inhibitors of HP1-beta Chromodomain Interactions with Methylated Histone Tails; AlphaScreen HP1-beta / biotin-H3K9me3 peptide binding; 390,000 tested, 0.56% active; Potency, µM (titrated, usually from 114 µM), actives largely listed as inhibitors; AID 540317, 2011; further: nearly all actives have a fitted effect of over 70% in size
Target sequence (P83916 whole entry, looked up): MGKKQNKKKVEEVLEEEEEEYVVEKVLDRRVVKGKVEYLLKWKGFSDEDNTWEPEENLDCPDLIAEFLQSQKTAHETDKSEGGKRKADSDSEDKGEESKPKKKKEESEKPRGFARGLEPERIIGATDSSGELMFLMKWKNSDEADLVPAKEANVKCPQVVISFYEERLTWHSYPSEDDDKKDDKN
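Compound inhibition of the preformed complex between 50 nM HP1-beta and 50 nM biotinylated H3K9me3 peptide was read by AlphaScreen. Buffer was PBS pH 7.4 with 0.01% Tween-20. Incubations ran 30 min at room temperature, with 10 ug/mL donor/acceptor beads.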
Sfp PPTase inh: qHTS Assay for Inhibitors of Bacillus subtilis Sfp phosphopantetheinyl transferase (PPTase) | AID 1490, 2009 | 310,000 tested, 3.5% active | Biochemical Sfp PPTase activity, qHTS | Potency, µM, actives largely listed as inhibitors | 4'-phosphopantetheinyl transferase ffp (Bacillus subtilis), Q9F4F7;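 further: the enzyme is Sfp with the accession as filed and its product quenches rhodamine fluorescence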
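Buffer: 50 mM Hepes-Na pH 7.6, 10 mM MgCl2, 0.01% Nonidet P-40, 0.01% BSA. Enzyme 15 nM, pre-exposed to compound 15 min; substrates then added and fluorescence change tracked over 30 min.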
JMJD2A Tudor inh: qHTS Assay for Inhibitors of JMJD2A-Tudor Domain. AlphaScreen JMJD2A-Tudor / H3K4me3 peptide binding. 390,000 tested, 4.4% active. Lysine-specific demethylase 4A (Homo sapiens), O75164. Potency, µM (series often up to 114 µM), most hits filed as inhibitors; further: nearly all actives have a fitted effect of over 50% in size
G9a inh: qHTS Assay for Inhibitors of Histone Lysine Methyltransferase G9a. G9a H3K9 monomethylation, AlphaScreen, 2 h. Potency, µM (top dose mostly 102 µM), hits mostly inhibitors. 350,000 tested, 8.8% active; further: nearly all actives have a fitted effect of over 75% in size
Target sequence (Q96KQ7 913-1193 limits assumed): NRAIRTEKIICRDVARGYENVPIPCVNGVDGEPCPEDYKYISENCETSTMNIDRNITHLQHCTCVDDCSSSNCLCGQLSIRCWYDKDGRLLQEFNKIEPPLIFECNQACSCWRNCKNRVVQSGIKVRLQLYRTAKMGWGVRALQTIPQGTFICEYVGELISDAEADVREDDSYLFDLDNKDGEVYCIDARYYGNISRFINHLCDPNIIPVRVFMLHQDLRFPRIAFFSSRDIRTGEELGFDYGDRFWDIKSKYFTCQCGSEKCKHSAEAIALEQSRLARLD
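AlphaScreen read-out: biotin-H3K9 peptide (500 nM) methylation by 20 nM enzyme with 20 uM SAM, 2 h at room temperature after 15 min compound preincubation; anti-monomethyl H3K9 antibody plus donor/acceptor beads, 10 min dark.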
BAZ2B block: qHTS Assay for Inhibitors of BAZ2B; Bromodomain adjacent to zinc finger domain protein 2B (Homo sapiens), Q9UIF8; 360,000 tested, 4.4% active; AlphaScreen BAZ2B-H3K14Ac peptide displacement; Potency, µM (series often up to 114 µM), most hits filed as inhibitors; AID 504333, 2011; further: nearly all actives have a fitted effect of over 60% in size
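AlphaScreen luminescence quantifies BAZ2B engagement of H3K14Ac peptide; the protein and biotinylated peptide are both at 50 nM final, buffer PBS pH 7.4 with 0.01% Tween-20, all steps at room temperature.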
L3MBTL1 inh: qHTS Assay for the Inhibitors of L3MBTL1. Lethal(3)malignant brain tumor-like protein 1 (Homo sapiens), Q9Y468. Potency, µM (titrated, usually from 57.1 µM), usual class: inhibitors. AlphaScreen L3MBTL1–H3K9me1 peptide binding. 230,000 tested, 0.66% active; further: nearly all actives have a fitted effect of over 60% in size
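Read-out is AlphaScreen signal from streptavidin donor and nickel chelate acceptor beads (10 ug/mL final each) bridging L3MBTL1 (50 nM) and biotinylated K9-monomethylated H3(1-15) peptide (75 nM), after 30 min compound exposure at room temperature.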
Numbers stand for hits; - = inactive; ? = inconclusive; . = no result shown; [ ] = dose if it differs, or a comment. The call rests on the fitted dose curve; in most records, active means well fitted curve in the direction sought with a large enough effect; inconclusive means small, poorly fitted or top-dose-only effect, or another doubt; inactive means no such curve, though single readings can be large; an effect the other way counts as inactive or inconclusive.

SMILES | HP1b binding inh | Sfp PPTase inh | JMJD2A Tudor inh | G9a inh | BAZ2B block | L3MBTL1 inh
Cc1cccc(C)c1Nc1nnc(SCc2nc3ccccc3s2)s1 | - | ? | - | 8.9µM | - | -
CC(C)(C)C(=O)Nc1sc2c(c1C(=O)Nc1ccccn1)CCCC2 | - | - | 44.7µM | - | - | -
CCCSS/C(CCO)=C(/C)N(C=O)Cc1cnc(C)nc1N | . | 56µM | . | ? | . | .
O=C1C2C3C=CC(C4CC34)C2C(=O)N1/N=C/c1ccc([N+](=O)[O-])s1 (configuration not stated) | - | - | - | - | - | -
COc1ccc(-c2cccc(NC(=O)c3ccco3)c2)nn1 | - | . | - | 50.1µM | - | -
Cc1ccnc(NC(=S)NC(=O)/C=C/c2ccco2)c1 | - | - | - | ? | ? | .
CC(=O)NS(=O)(=O)c1ccc(Nc2ccc([N+](=O)[O-])c3nonc23)cc1 | - | - | - | - | 50.1µM | .
CSCCC1Nc2ccc(S(=O)(=O)N3CCOCC3)cc2NC1=O (configuration not stated) | - | - | - | 3.2µM | . | -
CC(=O)c1ccc(NC(=S)NCCc2ccc(S(N)(=O)=O)cc2)cc1 | - | - | - | - | - | -
Cc1cc2c(s1)c1cnn(Cc3cccc([N+](=O)[O-])c3)c(=O)c1n2C | . | . | - | . | . | .
CCOC(=O)N1CCc2c(sc(NC(=O)CCS(=O)(=O)c3ccccc3)c2C(N)=O)C1 | - | - | - | - | - | .
Cc1ccc(CNC(=O)CN2CCN(Cc3ccc(F)cc3)C2=O)cc1 | - | . | - | - | - | .
CON=C(C(=O)NC1C(=O)N2C(C(=O)O)=C(CSc3nc(=O)c(=O)[nH]n3C)CSC12)c1csc(N)n1 (configuration not stated) | - | . | 50µM | . | . | .
O=c1c(CCc2ccccc2)nc2cnc(N3CCNCC3)nc2n1CCc1ccccc1 | . | 39.8µM | . | -[12.7 µM] | . | .
Cc1nn(CC(=O)N2CCC(N3CCCCC3)CC2)c(=O)c2c1sc1ccccc12 | - | - | - | - | - | .
O=C1NC(=Nc2ccccc2Cl)S/C1=C\c1cccc([N+](=O)[O-])c1O | ? | - | 40µM | 8.9µM | 11µM | .
CCOC(=O)CNC(=O)C1CCCCC1 | - | . | - | . | . | .
O=C(N/N=C/c1ccc(-c2ccccc2C(=O)O)o1)c1cccs1 | - | 50µM | 89µM | 8.9µM | 56µM | 25µM
COc1cc(C(N)=O)cc(Cl)c1OC | - | - | - | ? | - | -
c1ccc(COc2ccc(OCCCn3cncn3)cc2)cc1 | - | - | - | - | - | -[11.4 µM]
Oc1cc2c(cc1CN1CCN(c3ncccn3)CC1)OCO2 | - | - | ? | 3.98µM | - | .
O=C(Nc1ccccc1)N(Cc1cccs1)c1ccc(F)cc1 | - | . | - | - | - | .
CSc1nn(Cc2ccccc2C)c(NC(C)=O)c1S(=O)(=O)c1ccc(C)cc1 | - | . | - | - | - | .
COc1cc(NC(=O)c2ccnc(N)c2)cc(C(=O)Nc2cccc(C(F)(F)F)c2)c1 | - | - | ? | -[12.7 µM] | 50µM | .
CC(=O)NCCc1ccc(O)c(O)c1 | . | . | . | 2µM | . | .
SMILES | HP1b binding inh | Sfp PPTase inh | JMJD2A Tudor inh | G9a inh | BAZ2B block | L3MBTL1 inh
O=[N+]([O-])c1cc(Br)cc(C=Nc2ccc3c(c2)OCO3)c1O | - | ? | ? | 45µM | 45µM | -
Cn1c2c(c(=O)n(C)c1=O)C(c1cccc(O)c1)CC(=O)N2 (configuration not stated) | - | . | - | - | - | .
Nc1nc2ccc(C(=O)Nc3ccc(N4CCOCC4)cc3)cc2s1 | - | . | ? | . | . | -
CN1CCN(CCC(=O)N2c3ccccc3Sc3ccc(Cl)cc32)CC1 | - | 89µM | ? | ? | 79µM | -
CCCCCn1c2c(c(=N)c3ccccc31)CCC2 | - | ? | ? | 50µM | - | -
CN(C(=O)CSc1nc2ccc(NC(=O)c3ccccc3)cc2s1)c1ccccc1 | - | . | - | - | - | .
O=C(/C=C/c1ccc(Cl)cc1)N1CCC(c2nc3ccccc3o2)CC1 | - | . | - | - | ? | .
CC(C)CNc1ncnc2c1sc1nc(N3CCOCC3)c3c(c12)CC(C)(C)OC3 | - | - | - | - | - | -
COc1ccc(-c2nnc3n2N=C(c2ccccc2OC)CS3)cc1 | . | - | - | . | . | .
Cc1cc(N2C(=O)C(O)=C(C(=O)c3ccco3)C2c2ccccc2F)no1 (configuration not stated) | - | - | - | 79µM | ? | .
Cc1cc(/C=N/NC(N)=S)c(O)c(/C=N/NC(N)=S)c1 | - | - | 12.6µM | - | 3.16µM | ?
O=C(CC1(O)C(=O)N(CCc2ccccc2)c2ccccc21)c1ccccn1 (configuration not stated) | - | - | - | ? | - | .
O=C1c2[nH]nc(-c3ccccc3O)c2C(c2ccc(F)cc2)N1CCO (configuration not stated) | - | . | - | - | - | .
COc1ccc(CCNC(=O)c2cc(=O)n(C)c(=O)n2C)cc1OC | - | - | - | - | - | .
CC1CC(C)(C)NC(=S)N1CC(=O)NCc1ccc(Cl)cc1 (configuration not stated) | - | - | - | 28.2µM | - | -
CCc1ccc2c(c1)NC(c1ccc(C)cc1)=NC(c1cccs1)=N2 | ? | . | 45µM | 13µM | 25µM | .
COc1ccc(CC(=O)NNS(=O)(=O)c2cccc([N+](=O)[O-])c2)cc1OC | - | - | - | - | - | .
Cn1c(CCNC(=O)c2ccc(Cl)cc2)n[nH]c1=S | - | - | 10µM | -[12.7 µM] | - | -
COc1ccc(Br)cc1CNC(=O)Cn1nc(C)n2c(cc3cc(F)ccc32)c1=O | - | . | - | - | - | .
CC[C@H](C)[C@H](NC(=O)[C@H](CO)NC(=O)[C@H](C)NC(=O)[C@H](C)NC(=O)[C@H](CCC(N)=O)NC(=O)[C@H](CCCCN)NC(=O)[C@H](CCCN=C(N)N)NC(=O)[C@@H](N)CS)C(=O)N[C@@H](CCCCN)C(=O)N[C@H](C(=O)N[C@@H](C)C(=O)N[C@H](C(=O)N[C@@H](CO)C(=O)O)C(C)C)C(C)C | . | - | . | . | . | .
Nc1nc(-c2ccccc2)c(-c2ccc([N+](=O)[O-])cc2)s1 | - | - | - | - | - | .
